# The full ranking holds about 2,900 compounds; the median of “IRF Lucia reporter activity, fold change vs agonist alone” is about 0.9, and the highest 2% start at about 2.8. Many of the other results were omitted from the sample, so the highest values are more common in it than they were.
# How the values were obtained:
# RAW-Dual [1] = assay: IRF Lucia reporter activity, fold change vs agonist alone; cytotoxicity flag (confluency mask): not cytotoxic; higher = enhanced IRF activity
# In short: (§1)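 RAW-Dual macrophages (50,000 cells/well in DMEM, 384-well plates) received 50 nL of library stock by pin tool, then a PRR agonist 1 h later, and were kept at 37 °C, 5% CO2. After 20 hours, supernatant was read for IRF by QuantiLuc luminescence and for NF-κB by QuantiBlue absorbance at 620 nm. Reporter activity is fold change over agonist-alone wells. Cytotoxic wells had IncuCyte confluency below 70% of agonist controls in both mask sets.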
# RAW-Dual [2] = assay: IRF Lucia reporter activity, fold change vs agonist alone; cytotoxicity flag (confluency mask): cytotoxic (confluency <70% of control); higher = enhanced IRF activity
# In short: as §1
# RAW-Dual [3] = assay: IRF Lucia reporter activity, fold change vs agonist alone; higher = enhanced IRF activity; details: agonist: MPLA (TLR4) […]
# In short: as §1
# [4] = agonist: 3'3'-cGAMP (STING) 10 ug/mL
# [5] = library stock concentration (final ~1000-fold dilution): 10 mM, cytotoxicity flag (confluency mask): cytotoxic (confluency <70% of control)
# [6] = library stock concentration (final ~1000-fold dilution): 10 mM, cytotoxicity flag (confluency mask): not cytotoxic
smiles,measurement,setting,value
CCC(=O)N1CCC(Nc2ncnc3c2CN(c2cnc(OC)c(C(F)(F)F)c2)CC3)C1 (stereo not drawn) (library stock concentration (final ~1000-fold dilution): 10 mM),IRF Lucia reporter activity,RAW-Dual [1]; [4],0.908
same,IRF Lucia reporter activity,RAW-Dual [1]; agonist: LPS (TLR4) 0.1 ug/mL,0.847
CCc1c2c(nc3ccc(OC(=O)N4CCC(N5CCCCC5)CC4)cc13)-c1cc3c(c(=O)n1C2)COC(=O)C3(O)CC.Cl.O.O.O (stereo not drawn) (library stock concentration (final ~1000-fold dilution): 10 mM),IRF Lucia reporter activity,RAW-Dual [1]; [4],0.87
same,IRF Lucia reporter activity,RAW-Dual [1]; agonist: LPS (TLR4) 0.1 ug/mL,1.1
CCC1(O)C(=O)OCc2c1cc1n(c2=O)Cc2cc3cc(O)ccc3nc2-1 (stereo not drawn) (library stock concentration (final ~1000-fold dilution): 10 mM),IRF Lucia reporter activity,RAW-Dual [1]; [4],0.975
same,IRF Lucia reporter activity,RAW-Dual [1]; agonist: LPS (TLR4) 0.1 ug/mL,0.604
same,IRF Lucia reporter activity,RAW-Dual [2]; [4],2.36
same,IRF Lucia reporter activity,RAW-Dual [2]; agonist: LPS (TLR4) 0.1 ug/mL,1.76
CCc1c2c(nc3ccc(O)cc13)-c1cc3c(c(=O)n1C2)COC(=O)C3(O)CC (stereo not drawn) (library stock concentration (final ~1000-fold dilution): 10 mM),IRF Lucia reporter activity,RAW-Dual [1]; [4],1.24
same,IRF Lucia reporter activity,RAW-Dual [1]; agonist: LPS (TLR4) 0.1 ug/mL,1.29
CCC1(O)C(=O)OCc2c1cc1n(c2=O)Cc2cc3c(CN(C)C)c(O)ccc3nc2-1.Cl (stereo not drawn) (library stock concentration (final ~1000-fold dilution): 10 mM),IRF Lucia reporter activity,RAW-Dual [2]; [4],2.13
same,IRF Lucia reporter activity,RAW-Dual [2]; agonist: LPS (TLR4) 0.1 ug/mL,2.49
CCC1(O)C(=O)OCc2c1cc1n(c2=O)Cc2cc3cc(O)ccc3nc2-1 (stereo not drawn),IRF Lucia reporter activity,RAW-Dual [3]; [5],2.58
same,IRF Lucia reporter activity,RAW-Dual [3]; [6],1.03
CCC1(O)C(=O)OCc2c1cc1n(c2=O)Cc2cc3c(CN(C)C)c(O)ccc3nc2-1 (stereo not drawn) (library stock concentration (final ~1000-fold dilution): 10 mM),IRF Lucia reporter activity,RAW-Dual [1]; [4],2.77
same,IRF Lucia reporter activity,RAW-Dual [1]; agonist: LPS (TLR4) 0.1 ug/mL,3.25
CCc1c2c(nc3ccc(OC(=O)N4CCC(N5CCCCC5)CC4)cc13)-c1cc3c(c(=O)n1C2)COC(=O)C3(O)CC.Cl.O.O.O (stereo not drawn),IRF Lucia reporter activity,RAW-Dual [3]; [6],1.15
CCC1(O)C(=O)OCc2c1cc1n(c2=O)Cc2cc3c(CN(C)C)c(O)ccc3nc2-1.Cl (stereo not drawn),IRF Lucia reporter activity,RAW-Dual [3]; [5],3.1
CCc1c2c(nc3ccc(O)cc13)-c1cc3c(c(=O)n1C2)COC(=O)C3(O)CC (stereo not drawn),IRF Lucia reporter activity,RAW-Dual [3]; [6],1.65
COc1ccc2cc1Oc1ccc(cc1)CC1c3cc(c(OC)cc3CCN1C)Oc1c(OC)c(OC)cc3c1C(C2)N(C)CC3 (stereo not drawn),IRF Lucia reporter activity,RAW-Dual [3]; [6],1.07
COc1ccc2cc1Oc1ccc(cc1)CC1c3cc(c(OC)cc3CCN1C)Oc1c(OC)c(OC)cc3c1C(C2)N(C)CC3 (stereo not drawn) (library stock concentration (final ~1000-fold dilution): 10 mM),IRF Lucia reporter activity,RAW-Dual [1]; [4],1.01
same,IRF Lucia reporter activity,RAW-Dual [1]; agonist: LPS (TLR4) 0.1 ug/mL,0.352
Cn1c(=O)cc(N2CCCC(N)C2)n(Cc2cc(F)ccc2C#N)c1=O.O=C(O)CCC(=O)O (stereo not drawn) (library stock concentration (final ~1000-fold dilution): 10 mM),IRF Lucia reporter activity,RAW-Dual [1]; [4],1.04
same,IRF Lucia reporter activity,RAW-Dual [1]; agonist: LPS (TLR4) 0.1 ug/mL,1.26
Cn1c(=O)cc(N2CCCC(N)C2)n(Cc2cc(F)ccc2C#N)c1=O.O=C(O)CCC(=O)O (stereo not drawn),IRF Lucia reporter activity,RAW-Dual [3]; [6],1.13
CCC(C)CC(C)CCCCCCCCC(=O)NC1CC(O)C(NCCN)NC(=O)C2C(O)CCN2C(=O)C(C(O)CCN)NC(=O)C(C(O)C(O)c2ccc(O)cc2)NC(=O)C2CC(O)CN2C(=O)C(C(C)O)NC1=O (stereo not drawn) (library stock concentration (final ~1000-fold dilution): 10 mM water),IRF Lucia reporter activity,RAW-Dual [1]; [4],0.923
same,IRF Lucia reporter activity,RAW-Dual [1]; agonist: LPS (TLR4) 0.1 ug/mL,0.909
CCC(C)CC(C)CCCCCCCCC(=O)NC1CC(O)C(NCCN)NC(=O)C2C(O)CCN2C(=O)C(C(O)CCN)NC(=O)C(C(O)C(O)c2ccc(O)cc2)NC(=O)C2CC(O)CN2C(=O)C(C(C)O)NC1=O (stereo not drawn),IRF Lucia reporter activity,"RAW-Dual [3]; library stock concentration (final ~1000-fold dilution): 10 mM water, cytotoxicity flag (confluency mask): not cytotoxic",1.21
Cn1cnc2c(F)c(Nc3ccc(Br)cc3Cl)c(C(=O)NOCCO)cc21,IRF Lucia reporter activity,RAW-Dual [3]; [6],2.77
Cn1cnc2c(F)c(Nc3ccc(Br)cc3Cl)c(C(=O)NOCCO)cc21 (library stock concentration (final ~1000-fold dilution): 10 mM),IRF Lucia reporter activity,RAW-Dual [1]; [4],0.69
same,IRF Lucia reporter activity,RAW-Dual [1]; agonist: LPS (TLR4) 0.1 ug/mL,3.1
Cn1cnc2c(F)c(Nc3ccc(Br)cc3F)c(C(=O)NOCCO)cc21 (library stock concentration (final ~1000-fold dilution): 10 mM),IRF Lucia reporter activity,RAW-Dual [1]; [4],0.728
same,IRF Lucia reporter activity,RAW-Dual [1]; agonist: LPS (TLR4) 0.1 ug/mL,2.67
Cn1cnc2c(F)c(Nc3ccc(Br)cc3F)c(C(=O)NOCCO)cc21,IRF Lucia reporter activity,RAW-Dual [3]; [6],2.67
COCCOc1nc(N)c2[nH]c(=O)n(Cc3ccc(C(=O)O)cc3)c2n1 (library stock concentration (final ~1000-fold dilution): 10 mM),IRF Lucia reporter activity,RAW-Dual [1]; [4],1.54
same,IRF Lucia reporter activity,RAW-Dual [1]; agonist: LPS (TLR4) 0.1 ug/mL,1.06
COC(C(=O)N1Cc2[nH]nc(NC(=O)c3ccc(N4CCN(C)CC4)cc3)c2C1)c1ccccc1 (stereo not drawn) (library stock concentration (final ~1000-fold dilution): 10 mM),IRF Lucia reporter activity,RAW-Dual [1]; [4],0.149
same,IRF Lucia reporter activity,RAW-Dual [1]; agonist: LPS (TLR4) 0.1 ug/mL,0.162
